This is a sample that favours compounds with a hit; in the whole collection about 3.3% have one here.
LmPK inhibitor = blocks Leishmania mexicana pyruvate kinase activity | Q27686 | purified LmPK, Kinase-Glo ATP luminescence, 1 h | Potency, µM (doses to about 57.5 µM), inactives show top-dose activity change, negative = inhibition, most hits filed as inhibitors | hit rate 0.37% among 290,000
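ATP generated from ADP (0.1 mM) and PEP (0.5 mM) by 0.1 nM LmPK over 1 h at room temperature (pH 7.2 imidazole buffer) was detected by coupled luciferase luminescence. Values were normalized to uninhibited and no-enzyme wells.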
Giardia FBPA inh-1 = blocks Giardia fructose-bisphosphate aldolase activity; purified Giardia FBPA; Potency, µM (highest dose often 59.6 µM), for inactives: at the highest dose activity, negative = inhibition, hits mostly inhibitors; hit rate 0.71% among 290,000; A8B2U2; further: nearly all actives have a fitted effect of over 55% in size
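40 nM FBPA preincubated 10 min at RT with compound (up to 57.5 uM final), then substrate plus GAPDH/TPI/NAD/arsenate coupling and diaphorase/resazurin added. Fluorescence read after 20 min at RT, 525/598 nm.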
RE007 growth inh = less growth of the S. pombe RE007 Vpr strain; S. pombe RE007 Vpr strain, BacTiter-Glo ATP luminescence, 24 h; Potency, µM (doses to about 92.2 µM), without a hit: at the top dose activity change, negative = less growth, actives largely listed as inhibitors; hit rate 0.21% among 360,000; AID 651644; active means well fitted falling curve with a large enough effect; inconclusive means small, poorly fitted or top-dose-only effect; inactive means no such curve, though single readings can be large or run the other way; further: nearly all actives have a fitted effect of over 50% in size
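Fission yeast RE007 carrying one integrated HIV-1 vpr copy, seeded at OD 0.01 in PMG+AL medium with 23 nL pinned compound. Grown 24 h at 30 degrees; viability read by BacTiter-Glo luminescence after 5 min.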
Sm TGR block = blocks Schistosoma mansoni thioredoxin glutathione reductase; AID 485364; hit rate 3% among 360,000; Q962Y6; Potency, µM (doses to about 114 µM), inactives show top-dose activity change, negative = inhibition, actives largely listed as inhibitors; purified TGR, DTNB reduction, TNB absorbance 405 nm; further: nearly all actives have a fitted effect of over 60% in size
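Kinetic colorimetric format: TGR-catalysed, NADPH-driven DTNB reduction monitored via TNB absorbance. Enzyme dispensed at 20 nM; compound exposure 15 min at room temperature before reaction start.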
TbPYK inhibitor = inhibitors of Trypanosoma brucei pyruvate kinase. Q57TT1. TbPYK enzyme, Kinase-Glo Plus ATP luminescence, 45 min. Potency, µM (titrated, usually from 76.8 µM), for inactives: at the highest dose activity, negative = inhibition, actives largely listed as inhibitors. hit rate 0.12% among 410,000; further: nearly all actives have a fitted effect of over 50% in size
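Glycolytic pyruvate kinase of T. brucei was incubated with substrate, test compound and 130 uM ADP for 45 minutes at room temperature. Luminescent Kinase-Glo Plus signal was measured after 10 minutes.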
Giardia growth = inhibitors of Giardia lamblia growth. shares compounds with Giardia FBPA inh-1. Giardia lamblia trophozoite growth inhibition. Potency, µM (top dose mostly 57.5 µM), for the others: top-dose activity change, negative = inhibition, most hits filed as inhibitors. hit rate 5% among 1,500. AID 2785;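 further: trophozoites exposed to compound for 48 h at 37 °C; nearly all actives have a fitted effect of over 70% in size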
Mammalian tox = toxic to mammalian cells in Giardia aldolase counter-screen. shares compounds with Giardia FBPA inh-1. mammalian cell viability counter-screen, qHTS. Potency, µM (series often up to 57.5 µM), for inactives: at the highest dose viability change, negative = toxicity, most hits filed as inhibitors. hit rate 4% among 1,500. AID 2786;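 further: Chinese hamster ovary cells used as mammalian cytotoxicity surrogate; viability measured as cellular ATP by luminescence; compound exposure lasted 48 h before reading; nearly all actives have a fitted effect of over 60% in size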
Giardia FBPA inh-2 = confirmation of Giardia fructose-bisphosphate aldolase inhibitors; shares compounds with Giardia FBPA inh-1; purified Giardia aldolase enzyme activity, qHTS; Potency, µM (titrated, usually from 57.5 µM), inactives show at the top dose activity change, negative = inhibition, actives largely listed as inhibitors; hit rate 5% among 1,500; further: nearly all actives have a fitted effect of over 45% in size
Rabbit aldolase = selectivity test for Giardia aldolase inhibitors: rabbit aldolase. Rabbit muscle FBPA enzyme inhibition, selectivity counter-screen. shares compounds with Giardia FBPA inh-1. Potency, µM (doses to about 57.5 µM), inactives show at the top dose activity, negative = inhibition, hits mostly inhibitors. hit rate 4% among 1,500; further: nearly all actives have a fitted effect of over 60% in size
Target sequence (P00883 whole entry, looked up): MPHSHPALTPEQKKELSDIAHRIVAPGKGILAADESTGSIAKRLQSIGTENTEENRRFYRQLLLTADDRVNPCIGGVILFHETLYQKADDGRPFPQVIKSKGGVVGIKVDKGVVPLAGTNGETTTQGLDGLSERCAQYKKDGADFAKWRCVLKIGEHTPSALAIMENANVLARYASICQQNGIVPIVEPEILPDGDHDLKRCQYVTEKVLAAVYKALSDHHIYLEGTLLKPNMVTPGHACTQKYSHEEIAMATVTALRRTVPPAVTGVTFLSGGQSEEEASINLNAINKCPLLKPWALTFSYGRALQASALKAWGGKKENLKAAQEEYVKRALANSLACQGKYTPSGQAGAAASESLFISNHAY
GAPDH coupling = counter-screen for Giardia aldolase inhibitors: GAPDH coupling enzyme; AID 2795; shares compounds with Giardia FBPA inh-1; GAPDH coupling enzyme counterscreen, biochemical, qHTS; Potency, µM (doses to about 57.5 µM), inactives show at the top dose activity change, negative = inhibition, actives largely listed as inhibitors; hit rate 6% among 1,500; further: nearly all actives have a fitted effect of over 55% in size
* marks the source's active call; other numbers are inactive results; [ ] = dose if it differs, or a comment. Unless noted, the call rests on the fitted dose curve; in most records, active means well fitted curve in the direction sought with a large enough effect; inconclusive means small, poorly fitted or top-dose-only effect, or another doubt; inactive means no such curve, though single readings can be large; an effect the other way counts as inactive or inconclusive. On the % scale 0 is the no-effect control and ±100 the full control effect; potency means the concentration at half of the fitted maximal effect.

COC(=O)c1ccc(N=Nc2c(C)[nH]n(-c3ccccc3)c2=O)cc1 was read as LmPK inhibitor 4%, Giardia FBPA inh-1 13µM*, RE007 growth inh 5%, Sm TGR block -18%, TbPYK inhibitor 1%, Giardia growth -24%, Mammalian tox 18%, Giardia FBPA inh-2 8%, Rabbit aldolase -2% and GAPDH coupling 8%.
Screening C=CCc1ccc(OCCOc2cccc3ccc(C)nc23)c(OC)c1 returned LmPK inhibitor -6%, Giardia FBPA inh-1 11µM*, RE007 growth inh -4%, Sm TGR block 12%, TbPYK inhibitor 24%, Giardia growth inconclusive, Mammalian tox -19%, Giardia FBPA inh-2 -22%, Rabbit aldolase -13% and GAPDH coupling -9%.
For Cc1cc(C)c2c(NC(=S)NC(=O)c3ccccc3)nn(C)c2n1 the results were LmPK inhibitor 1%, Giardia FBPA inh-1 18µM*, RE007 growth inh -7%, Sm TGR block inconclusive, TbPYK inhibitor 0%, Giardia growth -12%[10.4 µM], Mammalian tox -12%, Giardia FBPA inh-2 10%, Rabbit aldolase 5% and GAPDH coupling 10%.
`Cn1c(-c2ccccc2)cnc1NCc1cccc([N+](=O)[O-])c1` gave LmPK inhibitor 0%, Giardia FBPA inh-1 inconclusive, RE007 growth inh -11%, Sm TGR block 12% and TbPYK inhibitor -13%.
Screening CC1=NN(c2nc3ccccc3[nH]2)C(=O)C1Cc1ccccc1 (configuration not stated) returned LmPK inhibitor -1%, Giardia FBPA inh-1 18µM*, RE007 growth inh inconclusive, Sm TGR block 5%, TbPYK inhibitor -5%, Giardia growth -21%, Mammalian tox inconclusive, Giardia FBPA inh-2 23%, Rabbit aldolase 6% and GAPDH coupling 9%.
Screening O=C(NNC(=S)Nc1ccc(Cl)c(Cl)c1)c1ccccn1 returned LmPK inhibitor 0%, Giardia FBPA inh-1 14µM*, RE007 growth inh 6%, TbPYK inhibitor -4%, Giardia growth -15%[10.4 µM], Mammalian tox inconclusive, Giardia FBPA inh-2 28%, Rabbit aldolase 15% and GAPDH coupling 18%.
Screening COc1cc(/C=C2\C(=O)NC(=O)N(c3ccccc3)C2=O)cc(OC)c1OC returned LmPK inhibitor 2%, Giardia FBPA inh-1 -8%, RE007 growth inh 21%, Sm TGR block inconclusive and TbPYK inhibitor inconclusive.
Screening CC1(C)CC(=O)C(N=Nc2cc(C(F)(F)F)ccc2Cl)=C(O)C1 returned LmPK inhibitor 1%, Giardia FBPA inh-1 1%, RE007 growth inh 12%, Sm TGR block -1% and TbPYK inhibitor -4%.
Screening O=C1NC(=O)N(c2ccccc2)C(=O)/C1=C\c1ccc([N+](=O)[O-])o1 returned LmPK inhibitor -17%, Giardia FBPA inh-1 20µM*, Sm TGR block 8.9µM*, Giardia growth -22%, Mammalian tox 7%, Giardia FBPA inh-2 -26%, Rabbit aldolase -25% and GAPDH coupling -19%.
Screening CC(=O)Nc1ccc2ccccc2c1 returned LmPK inhibitor -7%, Giardia FBPA inh-1 6%, RE007 growth inh -8%, Sm TGR block -8% and TbPYK inhibitor 4%.
